Bioassay records from PubChem BioAssay.
HepG2 tox: kills HepG2 cells in TGF-b inhibitor counter-screen; HepG2 CAGA-GFP viability, ATP luminescence, 18 h; Potency, µM (titrated, usually from 46.1 µM), hits mostly cytotoxic; 410,000 tested, 0.76% active; AID 588856
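HepG2 CAGA-GFP cells (1000/well, DMEM with 1% FBS) received compound, then TGF-beta at 500 pg/mL final, and were incubated 18 hours at 37 degrees C. Viability was read by CellTiter-Glo luminescence. Media-only wells were set as complete cell-killing and DMSO as no toxicity.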
TGFb inhibitor: inhibitors of TGF-b signaling; HepG2 CAGA-GFP TGF-b/SMAD3 reporter, GFP fluorescence, 18 h; TGF-beta stimulated, 500 pg/mL final; Potency, µM (highest dose often 46.1 µM), actives largely listed as inhibitors; 410,000 tested, 1.2% active; AID 588855; note: nearly all actives have a fitted effect of over 65% in size
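HEPG2 CAGA-GFP reporter cells (1000/well, DMEM with 1% FBS) received compounds, then recombinant TGF-beta at 500 pg/mL final for 18 hours at 37 degrees C. Per-cell GFP summed per well was normalised to unstimulated and stimulated DMSO controls before curve fitting.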
S-ASM inh: human S-ASM enzyme inhibition. P17405. placental ASM, HMU-PC fluorogenic substrate, 60 min. 340,000 tested, 0.006% active. Potency, µM (doses to about 57.5 µM), most hits filed as inhibitors
Target sequence (P17405 47-631 limits assumed): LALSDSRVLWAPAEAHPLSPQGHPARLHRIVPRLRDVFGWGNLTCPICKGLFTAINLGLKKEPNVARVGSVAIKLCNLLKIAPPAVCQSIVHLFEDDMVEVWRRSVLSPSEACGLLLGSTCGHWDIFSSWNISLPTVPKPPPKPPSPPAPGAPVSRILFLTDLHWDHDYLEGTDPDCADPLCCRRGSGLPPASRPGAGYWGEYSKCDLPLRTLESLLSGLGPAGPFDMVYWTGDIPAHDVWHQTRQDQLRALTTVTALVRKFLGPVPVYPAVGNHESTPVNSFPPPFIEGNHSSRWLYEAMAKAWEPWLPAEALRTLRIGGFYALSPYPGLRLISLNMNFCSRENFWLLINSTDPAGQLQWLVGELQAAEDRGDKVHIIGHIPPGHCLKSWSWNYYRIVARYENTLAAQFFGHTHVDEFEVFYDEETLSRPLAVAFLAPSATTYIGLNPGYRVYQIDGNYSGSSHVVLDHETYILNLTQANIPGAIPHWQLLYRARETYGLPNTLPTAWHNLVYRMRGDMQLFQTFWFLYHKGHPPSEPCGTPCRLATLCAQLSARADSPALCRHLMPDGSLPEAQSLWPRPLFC
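Human placenta-derived ASM preincubated with compound 10 min at room temperature, then reacted with 9 uM (final) fluorogenic HMU-PC substrate for 60 min at 37 C. Stop solution raises pH to 10; fluorescence read at Ex 386/Em 447 nm.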
IL1B secr inh: blocks inflammasome-driven IL-1 beta release; THP-1 LPS/ATP IL-1B secretion, AlphaLISA, 16 h; stronger effect = lower value; activity change, % at 57.5 µM; 360,000 tested, 4.7% active; AID 743279; in the data active = activity change below about -50%; inconclusive = mostly about -30% to -49%
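Secreted IL-1B measured by AlphaLISA bead assay after 16 h compound exposure of THP-1 cells; compounds (final up to 57.5 uM) added 1 h before LPS (250 ng/mL) and ATP (1.25 mM) stimulation; lower signal means less secretion.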
TDP1 cell CPT: growth inhibition of DT40 Tdp1-/-;hTDP1 cells with camptothecin (screen for TDP1 inhibitors); 420,000 tested, 12% active; chicken DT40 Tdp1-/-;hTDP1 cells + 20 nM CPT, ATP luminescence, 48 h; Potency, µM (titrated, usually from 46.2 µM), usual class: inhibitors; AID 686979; note: nearly all actives have a fitted effect of over 55% in size
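Chicken DT40 Tdp1-/- cells stably complemented with human TDP1 were seeded at 400 cells/well in medium containing 20 nM camptothecin, exposed to pin-transferred compounds, and grown at 37 °C for at least 48 hr. Viability was read as ATP luminescence.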
TDP1 cell noCPT: qHTS for Inhibitors of human tyrosyl-DNA phosphodiesterase 1 (TDP1): qHTS in cells in absence of CPT; DT40 Tdp1-/- hTDP1 cells, no CPT, ATP luminescence, 48 h; Potency, µM (top dose mostly 46.2 µM), usual class: inhibitors; 420,000 tested, 15% active; AID 686978, 2013; note: nearly all actives have a fitted effect of over 55% in size
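Chicken DT40 Tdp1-/- cells stably complemented with human TDP1 were seeded at 400 cells/well with DMSO in place of 20 nM camptothecin. After compound pinning, cells grew at least 48 hr at 37 °C; viability read by CellTiter-Glo luminescence.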
Of the large screens only hits and unclear results are named; the others gave an inactive call. Shown are actives, neighbours in structure and some others; about 19% of the full set was active somewhere. Unless noted, calls come from the whole dose curve; as a rule, active = well fitted curve in the direction sought with a large enough effect; inconclusive = small, poorly fitted or top-dose-only effect, or another doubt; inactive = no such curve, though single readings can be large; an effect the other way counts as inactive or inconclusive.

COC(=O)c1sc(-c2cccs2)cc1NC(=O)/C=C/C(=O)O	IL1B secr inh -92, TDP1 cell CPT inconclusive, TDP1 cell noCPT 15µM
COc1cc(C(=O)N(C)CCOc2ccccc2)ccc1OCC(=O)Nc1cccc(C(F)(F)F)c1	TGFb inhibitor inconclusive, IL1B secr inh -72.8, TDP1 cell CPT 25.9µM, TDP1 cell noCPT 16.4µM
Cc1cc2oc(C(=O)NCC(c3ccco3)N3CCCC3)c(C)c2cc1C (configuration not stated)	TGFb inhibitor inconclusive, TDP1 cell CPT inconclusive, TDP1 cell noCPT 21µM (no result: S-ASM inh)
CN1CCN(c2ccc(NC(=O)CSc3nnnn3-c3ccccc3F)cc2)CC1	TDP1 cell CPT inconclusive
CC1(C)CC(Cc2ccc(C(=O)c3ccccc3)cc2)N(C(=O)OC(C)(C)C)N1 (configuration not stated)	TGFb inhibitor inconclusive, TDP1 cell CPT 6.5µM, TDP1 cell noCPT 4.1µM (no result: S-ASM inh)
COc1ccccc1CC(=O)Nc1sc2c(c1C(N)=O)CCCC2	TGFb inhibitor inconclusive
Cc1cc(NC(c2ccc(Cl)cc2)c2ccc3cccnc3c2O)no1 (configuration not stated)	TGFb inhibitor inconclusive, TDP1 cell CPT 4.1µM, TDP1 cell noCPT 4.6µM
Cc1ccc(CNC(=O)c2nc(SCc3cccc(C)c3)ncc2Cl)cc1	TDP1 cell CPT inconclusive, TDP1 cell noCPT inconclusive (no result: S-ASM inh, IL1B secr inh)
CCCCN(C(=O)CSc1ncn[nH]1)c1c(N)n(Cc2ccccc2)c(=O)[nH]c1=O	none
COc1ccc(-n2c(=O)c3sc4ccccc4c3n(CC(=O)N3CCCC3)c2=O)cc1	none (no result: S-ASM inh, IL1B secr inh)
Cc1ccccc1OCc1nc2ccccc2n1C	TDP1 cell CPT inconclusive, TDP1 cell noCPT inconclusive
COc1cccc(C2(CC(=O)N3CCCOc4c(cccc4OC)C3)CC(=O)N(C)C2=O)c1 (configuration not stated)	none (no result: HepG2 tox, TGFb inhibitor, S-ASM inh, IL1B secr inh)
CCNC(=O)C1CCCN(C(=O)c2ccc(C)c(F)c2)CC1 (configuration not stated)	none (no result: S-ASM inh)
COc1ccc([C@H]2CC(=O)C=C(c3ccccc3-c3ccccc3)C2)cc1	TGFb inhibitor inconclusive, TDP1 cell CPT 23µM, TDP1 cell noCPT 23µM
Cc1nn(-c2ccc(F)cc2)c(-n2cccc2)c1C(=O)NCCc1ccc(Cl)cc1	TGFb inhibitor inconclusive (no result: S-ASM inh, IL1B secr inh, TDP1 cell CPT, TDP1 cell noCPT)
COc1ccc(C(=O)Nc2cc(OC)c(NC(=O)Nc3ccccc3)cc2OC)cc1	TDP1 cell CPT inconclusive, TDP1 cell noCPT 18µM (no result: S-ASM inh)
CCC1CN(CC(=O)NCc2ccc3c(c2)OCO3)Cc2ccc(Cl)cc2O1 (configuration not stated)	none (no result: HepG2 tox, TGFb inhibitor, S-ASM inh, IL1B secr inh)
Clc1ccccc1-c1ccc2ncnc(NCc3ccc4c(c3)OCO4)c2c1	TGFb inhibitor inconclusive, S-ASM inh inconclusive (no result: IL1B secr inh, TDP1 cell CPT, TDP1 cell noCPT)
COc1ccc(NS(=O)(=O)c2cccc(C(=O)NC3CCN(Cc4ccccc4)CC3)c2)cc1	TGFb inhibitor inconclusive, IL1B secr inh -70, TDP1 cell CPT 15µM, TDP1 cell noCPT inconclusive
COc1cccc(CN2CCN(C(=O)c3cc(-c4cccnc4)nc4ccc(C)cc34)CC2)c1	TDP1 cell CPT 23µM, TDP1 cell noCPT 12µM
Oc1ccc(N2CCN(C(c3cccnc3)c3nnnn3Cc3ccccc3)CC2)cc1 (configuration not stated)	TDP1 cell CPT inconclusive, TDP1 cell noCPT 18µM
Cn1c(=O)oc2cc(S(=O)(=O)NCCC(=O)Nc3ccc(F)c(Cl)c3)ccc21	TDP1 cell CPT inconclusive, TDP1 cell noCPT inconclusive (no result: S-ASM inh, IL1B secr inh)
CC(=O)c1ccc(NC(=O)c2sc(-n3nc(C)c(CCC(C)C)c3C)nc2C)cc1	TDP1 cell noCPT inconclusive (no result: S-ASM inh, IL1B secr inh)
CC(=O)Nc1ccc(NC(=O)c2nc(S(=O)(=O)Cc3cccc(C)c3)ncc2Cl)cc1	TGFb inhibitor inconclusive, IL1B secr inh -100.1, TDP1 cell CPT 0.058µM, TDP1 cell noCPT 0.0461µM
Cc1ccc2nc(Cl)c3cc(C(=O)N4CCCC(C)C4)sc3c2c1 (configuration not stated)	TDP1 cell CPT inconclusive, TDP1 cell noCPT inconclusive (no result: S-ASM inh, IL1B secr inh)
N=C1c2ccccc2CN1NC(=O)COc1ccc(Cl)cc1	none
Cc1ccc2nc3c(cc(C(=O)NCc4ccco4)c(=N)n3Cc3ccco3)c(=O)n2c1	TDP1 cell CPT inconclusive, TDP1 cell noCPT 21µM
CCOc1ccc(OCC)c(NC(=O)CSc2nc3cccnc3n2C)c1	TDP1 cell CPT inconclusive, TDP1 cell noCPT inconclusive
O=C(COc1ccc(Cl)cc1)Nc1ccc(C(=O)NCc2cccnc2)cc1	TDP1 cell CPT 12µM, TDP1 cell noCPT 9.2µM
O=C(CNC1CCCCCC1)Nc1ccccc1N1CCCCC1	TGFb inhibitor inconclusive, TDP1 cell CPT inconclusive, TDP1 cell noCPT 21µM
C=CCc1cc(Cl)ccc1OCCCNC(C)CC (configuration not stated)	TDP1 cell CPT 16µM, TDP1 cell noCPT 15µM
COc1cccc(NC(=O)C2CCN(c3nn4cc(-c5ccc(F)cc5)nc4s3)CC2)c1	TDP1 cell CPT 13µM, TDP1 cell noCPT inconclusive (no result: S-ASM inh, IL1B secr inh)
Cc1cc(C(=O)CN2C(=O)C(=O)N(Cc3ccco3)C2=O)c(C)n1CCc1ccc(F)cc1	TDP1 cell CPT 20.6µM, TDP1 cell noCPT inconclusive
CCOc1cc(C(=O)NCCc2sc(-c3ccc(F)cc3)nc2C)cc(OCC)c1OCC	TDP1 cell CPT inconclusive, TDP1 cell noCPT inconclusive (no result: S-ASM inh, IL1B secr inh)
Cc1ccc(S(=O)(=O)N2CCCCC2)cc1NC(=O)CCCOc1ccccc1	TDP1 cell CPT inconclusive, TDP1 cell noCPT 21µM
Cn1c(=O)n(-c2ccc3c(c2)OCO3)c2nc(-c3ccc(Cl)cc3)nc(C(N)=O)c21	TGFb inhibitor inconclusive, TDP1 cell noCPT inconclusive (no result: S-ASM inh, IL1B secr inh)
Cc1ccc(-c2nnc(N3CCN(C(=O)COc4cccc(C)c4)CC3)c3ccccc23)cc1	TGFb inhibitor inconclusive, IL1B secr inh -86, TDP1 cell CPT inconclusive, TDP1 cell noCPT inconclusive
CCN(C(=O)COC(=O)/C=C/c1c(C)nn(-c2ccccc2)c1C)C1CCS(=O)(=O)C1 (configuration not stated)	none
